HEK293 tox: cytotoxic in the GLP-1 receptor inverse agonist counter-screen. HEK293 cAMP-luciferase reporter cells, luminescence, 24 h. Potency, µM (top dose mostly 38.3 µM), hits mostly inhibitors. actives 0.13% (n = 410,000). AID 624418;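 further: loss of luciferase light is scored as toxicity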
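Here, cytotoxicity is scored as loss of luminescence. The MLSMR collection was tested on cells seeded in medium containing 10% Nu serum, with a 24 hr compound exposure preceded by 12 hours of culture.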
ClpP mod: qHTS Assay for Activators of ClpP; ATP-dependent Clp protease proteolytic subunit (Bacillus subtilis (strain 168)), P80244; purified B. subtilis ClpP, FRET peptide cleavage, 20 min; Potency, µM (highest dose often 57.5 µM); actives 1.9% (n = 340,000); AID 651965, 2013; active means well fitted falling curve with a large enough effect; inconclusive means small, poorly fitted or top-dose-only effect; inactive means no such curve, though single readings can be large or run the other way; further: the source files actives as falling curves though it sought activators and does not explain the sign; nearly all actives have a fitted effect of over 65% in size
Target sequence (P80244 whole entry, looked up): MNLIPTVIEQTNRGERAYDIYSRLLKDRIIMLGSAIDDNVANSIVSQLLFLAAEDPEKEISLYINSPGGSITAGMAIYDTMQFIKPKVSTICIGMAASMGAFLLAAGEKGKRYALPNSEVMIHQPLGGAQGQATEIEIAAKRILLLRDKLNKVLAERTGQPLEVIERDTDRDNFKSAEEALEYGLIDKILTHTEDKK
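Purified B. subtilis ClpP, 10 microg/mL final in Tris/HCl pH8 with KCl, BSA, glycerol and Tween-20, cleaved an Abz/nitrotyrosine-quenched decapeptide. Fluorescence (ex 320, em 430) was read at 0 and 20 min at room temperature. Delta was normalized to 5.8 microM ADEP and DMSO/no-enzyme controls.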
p53 reactivator: re-activators of mutant p53 | actives 0.063% (n = 320,000) | AID 504706 | Potency, µM (highest dose often 92.2 µM), most hits filed as activators | H1299 p53-A138V BP100-luciferase reporter, luminescence, 24 h; further: nearly all actives have a fitted effect of over 45% in size
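p53-null H1299 cells stably carrying temperature-sensitive p53-A138V and a BP100-luciferase reporter were pinned with compounds (4-point, 1:5 series) and held 24 hrs at 37 deg C. Luminescence was read 10 min after detection reagent.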
GLP1R inv ag: acts as inverse agonist at human GLP-1 receptor | actives 1.6% (n = 410,000) | HEK293 GLP-1R CRE-luciferase, luminescence, 24 h; GLP-1R form is constitutively active | Potency, µM (series often up to 38.3 µM), actives largely listed as inhibitors; further: nearly all actives have a fitted effect of over 55% in size
Target sequence (P43220 whole entry, looked up): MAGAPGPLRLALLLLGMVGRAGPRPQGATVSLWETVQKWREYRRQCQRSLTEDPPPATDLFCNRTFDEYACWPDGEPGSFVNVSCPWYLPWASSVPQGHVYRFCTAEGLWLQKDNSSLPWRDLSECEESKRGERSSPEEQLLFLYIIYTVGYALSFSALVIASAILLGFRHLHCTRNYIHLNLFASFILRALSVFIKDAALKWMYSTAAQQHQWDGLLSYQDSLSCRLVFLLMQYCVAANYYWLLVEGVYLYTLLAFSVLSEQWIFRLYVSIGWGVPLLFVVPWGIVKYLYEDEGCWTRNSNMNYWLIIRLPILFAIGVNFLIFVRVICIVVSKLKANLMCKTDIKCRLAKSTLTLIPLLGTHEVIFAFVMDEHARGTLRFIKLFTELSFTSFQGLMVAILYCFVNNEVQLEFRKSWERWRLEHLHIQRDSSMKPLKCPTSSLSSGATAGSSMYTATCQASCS
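Stable HEK293 clone (constitutively active GLP-1R + cAMP-response luciferase); 200 cells/uL plated, 12 h pre-culture, compound 24 hr, 37 deg C/5% CO2; detection reagent 12 min RT; luminescence.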
GLP1R ag: activates the human GLP-1 receptor. P43220. HEK293 GLP-1R CRE-luciferase, luminescence, 4-6 h; cells express a hypersensitive GLP-1R form. Potency, µM (titrated, usually from 45.6 µM), usual class: activators. actives 0.007% (n = 380,000). AID 624172
LDHA block: inhibitors of human lactate dehydrogenase A | P00338 | purified LDHA, NADH/diaphorase-resazurin fluorescence; hits give low values | activity change, % (values are at about 110 or 230 µM) | actives 0.15% (n = 480,000) | AID 1347041; in the data active means activity change below about -30%; inconclusive means mostly about -25% to -30%
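Enzyme activity of human lactate dehydrogenase 5 (2 nM; 0.06 mM NADH, 0.2 mM pyruvate, 5 min, RT) is measured via a resazurin/diaphorase fluorescence readout of residual NADH.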
Large screens that a line does not name were inactive. Compounds with a hit are over-represented: about 2.9% of the library has one in this group of screens. Unless noted, the call rests on the fitted dose curve; in most records, active means well fitted curve in the direction sought with a large enough effect; inconclusive means small, poorly fitted or top-dose-only effect, or another doubt; inactive means no such curve, though single readings can be large; an effect the other way counts as inactive or inconclusive.

COc1cccc(CNC(=O)Nc2c(NC3CCCC3)c3ccccc3oc2=O)c1	none (no result: HEK293 tox, ClpP mod, p53 reactivator, GLP1R inv ag, GLP1R ag)
Cc1ccc(/C(=N\O)c2oc3c(C)c4oc(=O)cc(C)c4cc3c2C)cc1	ClpP mod 25µM, GLP1R inv ag inconclusive
CCCCCC(O)(c1ccccc1)C(CN1CCOCC1)c1ccccc1 (centres undefined)	GLP1R inv ag 10µM
O=C(NCc1ccccc1)Nc1cccn(Cc2ccc(F)cc2)c1=O	ClpP mod 31.6µM
C=C[C@@H]1c2ccccc2N(S(=O)(=O)c2ccc(C)cc2)[C@H](c2ccccc2)C1(C#N)C#N	p53 reactivator inconclusive, GLP1R inv ag 3.55µM
Cn1nnnc1Sc1ncnc2scc(-c3ccc(S(C)(=O)=O)cc3)c12	none (no result: HEK293 tox, ClpP mod, p53 reactivator, GLP1R inv ag, GLP1R ag)
c1ccc2c(c1)Cn1c-2nc2ccccc21	ClpP mod 25µM, p53 reactivator inconclusive, GLP1R inv ag inconclusive
NC(=O)c1cccc(-c2ccnc3c2CC(C(=O)NCc2ccccc2)O3)c1 (centres undefined)	GLP1R inv ag 5.01µM (no result: p53 reactivator)
CCCCNc1ccc(C(F)(F)F)cc1S(=O)(=O)NCCc1ccc(F)cc1	ClpP mod inconclusive, GLP1R inv ag inconclusive
CC(=O)N=c1scc(-c2ccccc2)n1-c1cccc(O)c1	GLP1R inv ag 11µM (no result: ClpP mod)
Nc1c(-c2ccccc2)nc(Cl)nc1-c1ccccc1	ClpP mod 31.6µM
CN1OC[C@@H]2CN[C@H](c3ccc(-c4cccc(F)c4)cc3)C[C@@H]21	none (no result: p53 reactivator)
CCCCNc1c(-c2ccc(SC3CCCCC3)c(OC)c2)nc2ccc(C)cn12	GLP1R inv ag 8.91µM
CCOC(=O)C1CCN(C(=O)c2cccc(Cl)c2)CC1	none
CN(C)CCOc1ccc(-c2c(-c3ccsc3)sc3ccccc23)cc1	none
CCN(CC1CCCN(CCc2cccc(F)c2)C1)C(=O)c1ccoc1C (centres undefined)	none (no result: p53 reactivator)
COC(=O)c1ccccc1OC(=O)c1cc2ccccc2oc1=O	none (no result: ClpP mod)
Cc1cc(C)c(S(=O)(=O)Nc2cccnc2)c(C)c1	none
COc1ccc(CC(=O)N(Cc2ccccc2)c2ccc(C)cc2)cc1S(=O)(=O)N1CCOCC1	ClpP mod 25µM, GLP1R inv ag inconclusive
Cc1nc(N)nc(N)c1CCCc1ccc(Cl)c(Cl)c1	GLP1R inv ag 7.1µM (no result: ClpP mod, p53 reactivator)
CCCOC(=O)C1C2C=CC3(CN(c4ccc(Cl)c(F)c4)C(=O)C13)O2 (centres undefined)	none
O=C(NCCc1ccc(Cl)cc1)c1ccc(CSCc2cccc(Cl)c2)o1	GLP1R inv ag inconclusive (no result: p53 reactivator, GLP1R ag)
COc1nc(OC)nc(N2CCC(C(=O)NCc3ccco3)CC2)n1	none
COc1ccc(S(=O)(=O)Nc2ccccc2)cc1	none (no result: p53 reactivator)
Cc1ccc(-c2nc(CS(=O)CC(=O)NCCN3CCCC3)c(C)o2)cc1 (centres undefined)	none
O=C(N/N=C/C(Cl)=C/c1ccccc1)c1cnccn1	HEK293 tox inconclusive, p53 reactivator inconclusive
N#CC1=C(N)N2C(=C(C#N)C13CCN(Cc1ccccc1)CC3)Nc1ccccc12	ClpP mod 31.6µM
CCCCCCC(O)(c1ccc(OC)cc1)C(CN1CCOCC1)c1ccccc1 (centres undefined)	HEK293 tox inconclusive, GLP1R inv ag inconclusive
O=C(CN(Cc1ccc2c(c1)OCO2)C(=O)CNS(=O)(=O)c1ccccc1)NCC1CCCO1 (centres undefined)	none
CCOC(=O)C(=O)NNc1ccc(F)cc1	GLP1R inv ag 0.891µM
CCSc1nnc(NC(=O)C(C)(C(F)(F)F)C(F)(F)F)s1	HEK293 tox inconclusive
CC1Cc2cc(/C(O)=C3/C(=O)C(=O)N(Cc4ccncc4)C3c3ccc(N(C)C)cc3)ccc2O1 (centres undefined)	none
CCN(CC)CCCn1c2c(c(SCC(=O)Nc3nc4ccccc4s3)nc1=O)CCC2	HEK293 tox inconclusive, GLP1R inv ag inconclusive
Cc1ccccc1NC(NC(=O)c1cccnc1)C(Cl)(Cl)Cl (centres undefined)	ClpP mod 13µM, GLP1R inv ag inconclusive
O=c1c2ccccc2sc2nc(CCl)nn12	HEK293 tox inconclusive, ClpP mod 16µM, GLP1R inv ag inconclusive (no result: p53 reactivator)
CCOC(=O)c1sc(C)c2c(=O)n(CC(=O)c3ccc(Br)cc3)nnc12	none
Cc1cc(C(=O)OC(C)C(=O)NC(N)=O)c2ccccc2n1 (centres undefined)	LDHA block -32 (no result: HEK293 tox, ClpP mod, p53 reactivator, GLP1R inv ag, GLP1R ag)
On1cnnc1-c1ccccc1	none
N=c1c(C(=O)NCc2ccco2)cc2c(=O)n3ccccc3nc2n1CCc1ccccc1	ClpP mod 28µM
CSc1nc2n(n1)C(c1ccccn1)C1=C(CC(C)(C)CC1=O)N2 (centres undefined)	ClpP mod 25µM
CC(C)Oc1ccc(Br)cc1/C=C(\C#N)c1nc2ccccc2[nH]1	none (no result: HEK293 tox, ClpP mod, p53 reactivator, GLP1R inv ag, GLP1R ag)
COc1ccc(CN(Cc2cc3cc4c(cc3[nH]c2=O)OCO4)C(=O)NC2CCCCC2)cc1	ClpP mod 22µM
O=C(NC1CCCCC1)N(CCN1CCOCC1)Cc1cc2cc3c(cc2[nH]c1=O)OCCO3	ClpP mod 35µM
O=C(CC(c1ccccc1)c1cc(Br)ccc1O)NCc1ccco1 (centres undefined)	GLP1R inv ag 11µM
COc1ccc(CC(=O)Nc2ccc(-c3cn4ccccc4n3)cc2)cc1	ClpP mod 28µM
N#Cc1c2n(c3c(-c4ccccc4)ncnc13)CCC2	ClpP mod 31.6µM
Cc1cc(C)c(CN2CCN(C(=O)Cn3cnc4c(OCc5ccccc5)ncnc43)CC2)c(C)c1	GLP1R inv ag 6.3µM
O=C(O)c1ccccc1NC(c1ccccc1)c1ccc(Cl)cc1 (centres undefined)	GLP1R inv ag 11µM
c1ccc(Nc2nc(N3CCNCC3)nc(N3CCOCC3)n2)cc1	GLP1R inv ag 2.5µM
COc1ccc(Cl)cc1NC(=O)CN(C)CC(=O)Nc1ccc(C)cc1Br	GLP1R inv ag 7.9µM (no result: ClpP mod)
Oc1[nH]c2ccccc2c1N=Nc1ccc(F)cc1	p53 reactivator inconclusive
c1ccc(-c2cnc(CSc3nnnn3-c3ccccc3)o2)cc1	none (no result: HEK293 tox, ClpP mod, p53 reactivator, GLP1R inv ag, GLP1R ag)
